# Measured values reported in PMC7862700, “An all-to-all approach to the identification of sequence-specific readers for epigenetic DNA modifications on cytosine”.
# Experiments:
# Assay in all cases: DAPPL (digital affinity profiling via proximity ligation, sequencing); 10 mM Tris-HCl pH 7.5, 50 mM NaCl, 1 mM DTT, 4% glycerol, room temperature, 30 min; GST-TFs on glutathione beads, 16-mer random dsDNA library, 0.1% formaldehyde crosslink after washing; high values mean tight binding
# [1] = molecular target: T1, FLI1 (Homo sapiens, UniProt Q01543 1-452); conditions: protein: recombinant; tags: N-terminal GST; dsDNA, one strand shown
# T1 sequence: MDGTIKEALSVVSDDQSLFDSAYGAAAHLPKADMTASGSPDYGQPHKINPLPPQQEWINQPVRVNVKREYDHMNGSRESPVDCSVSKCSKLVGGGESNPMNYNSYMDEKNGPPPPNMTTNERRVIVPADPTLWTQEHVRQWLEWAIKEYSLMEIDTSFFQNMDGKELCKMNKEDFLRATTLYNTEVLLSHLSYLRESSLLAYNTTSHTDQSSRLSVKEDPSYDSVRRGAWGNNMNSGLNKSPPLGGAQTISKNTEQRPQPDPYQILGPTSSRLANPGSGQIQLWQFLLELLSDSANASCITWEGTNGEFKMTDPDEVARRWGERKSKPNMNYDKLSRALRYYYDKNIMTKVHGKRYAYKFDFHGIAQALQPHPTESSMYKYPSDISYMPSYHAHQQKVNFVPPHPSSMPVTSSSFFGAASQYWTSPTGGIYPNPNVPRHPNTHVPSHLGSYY
# How it was run: (§1)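 Binding signal is given per hexamer as its read frequency for a factor divided by its frequency in the tag-only sample. GST-fused human transcription factors were expressed in yeast, captured on glutathione beads, barcoded with DNA and pooled with that sample, then incubated with 200 nmole of a 16-mer random double-stranded DNA library in Tris/NaCl/DTT/glycerol buffer for 30 min at room temperature. The pools were then washed, crosslinked, proximity-ligated, amplified by PCR and sequenced on an Illumina NextSeq500.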
# [2] = molecular target: T2, ELK1 (Homo sapiens, UniProt P19419 1-428); conditions: protein: recombinant; tags: N-terminal GST; dsDNA, one strand shown
# T2 sequence: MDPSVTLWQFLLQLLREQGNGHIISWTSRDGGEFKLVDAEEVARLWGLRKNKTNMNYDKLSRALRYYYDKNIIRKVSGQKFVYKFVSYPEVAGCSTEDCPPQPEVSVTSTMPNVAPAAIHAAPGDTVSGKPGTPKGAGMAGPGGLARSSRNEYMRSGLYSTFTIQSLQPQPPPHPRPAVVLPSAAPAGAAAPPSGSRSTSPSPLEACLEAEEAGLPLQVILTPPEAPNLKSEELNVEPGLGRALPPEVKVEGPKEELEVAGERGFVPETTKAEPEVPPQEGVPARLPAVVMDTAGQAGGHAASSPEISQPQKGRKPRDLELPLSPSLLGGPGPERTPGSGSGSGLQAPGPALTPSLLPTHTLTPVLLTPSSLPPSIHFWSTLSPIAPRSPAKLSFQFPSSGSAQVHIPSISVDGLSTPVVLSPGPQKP
# How it was run: as §1
# [3] = molecular target: T3, GABPA (Homo sapiens, UniProt Q06546 1-454); conditions: protein: recombinant; tags: N-terminal GST; dsDNA, one strand shown
# T3 sequence: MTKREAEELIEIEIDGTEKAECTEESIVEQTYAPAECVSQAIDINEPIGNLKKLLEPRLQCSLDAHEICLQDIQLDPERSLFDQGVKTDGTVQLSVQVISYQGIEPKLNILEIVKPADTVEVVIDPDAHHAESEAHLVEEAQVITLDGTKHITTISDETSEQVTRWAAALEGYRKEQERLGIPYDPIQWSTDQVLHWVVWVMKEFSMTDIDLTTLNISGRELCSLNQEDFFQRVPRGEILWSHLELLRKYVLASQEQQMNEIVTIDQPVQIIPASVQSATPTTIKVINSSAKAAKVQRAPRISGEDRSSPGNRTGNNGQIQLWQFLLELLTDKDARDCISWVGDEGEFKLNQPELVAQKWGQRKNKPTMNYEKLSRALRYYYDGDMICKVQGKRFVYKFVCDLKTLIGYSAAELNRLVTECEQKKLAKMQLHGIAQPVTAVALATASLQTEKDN
# How it was run: as §1
# [4] = molecular target: T4, ERG (Homo sapiens, UniProt P11308 1-479); conditions: protein: recombinant; tags: N-terminal GST; dsDNA, one strand shown
# T4 sequence: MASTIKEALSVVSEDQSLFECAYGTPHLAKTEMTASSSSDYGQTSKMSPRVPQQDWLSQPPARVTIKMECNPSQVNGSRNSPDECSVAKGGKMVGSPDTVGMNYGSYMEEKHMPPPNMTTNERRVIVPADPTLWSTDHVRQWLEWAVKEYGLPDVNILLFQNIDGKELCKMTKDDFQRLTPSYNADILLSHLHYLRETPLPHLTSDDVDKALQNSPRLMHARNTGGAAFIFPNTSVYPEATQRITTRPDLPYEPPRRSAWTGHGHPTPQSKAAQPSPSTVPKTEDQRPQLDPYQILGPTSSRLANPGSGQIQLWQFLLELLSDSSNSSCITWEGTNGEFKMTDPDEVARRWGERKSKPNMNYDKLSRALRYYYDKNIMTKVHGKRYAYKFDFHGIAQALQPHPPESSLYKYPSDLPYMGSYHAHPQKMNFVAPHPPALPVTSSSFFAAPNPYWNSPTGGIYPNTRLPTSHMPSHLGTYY
# How it was run: as §1
# [5] = molecular target: ELF1 (Homo sapiens, UniProt P32519 1-619); conditions: protein: recombinant; tags: N-terminal GST; dsDNA, one strand shown
# ELF1, sequence (P32519 whole entry): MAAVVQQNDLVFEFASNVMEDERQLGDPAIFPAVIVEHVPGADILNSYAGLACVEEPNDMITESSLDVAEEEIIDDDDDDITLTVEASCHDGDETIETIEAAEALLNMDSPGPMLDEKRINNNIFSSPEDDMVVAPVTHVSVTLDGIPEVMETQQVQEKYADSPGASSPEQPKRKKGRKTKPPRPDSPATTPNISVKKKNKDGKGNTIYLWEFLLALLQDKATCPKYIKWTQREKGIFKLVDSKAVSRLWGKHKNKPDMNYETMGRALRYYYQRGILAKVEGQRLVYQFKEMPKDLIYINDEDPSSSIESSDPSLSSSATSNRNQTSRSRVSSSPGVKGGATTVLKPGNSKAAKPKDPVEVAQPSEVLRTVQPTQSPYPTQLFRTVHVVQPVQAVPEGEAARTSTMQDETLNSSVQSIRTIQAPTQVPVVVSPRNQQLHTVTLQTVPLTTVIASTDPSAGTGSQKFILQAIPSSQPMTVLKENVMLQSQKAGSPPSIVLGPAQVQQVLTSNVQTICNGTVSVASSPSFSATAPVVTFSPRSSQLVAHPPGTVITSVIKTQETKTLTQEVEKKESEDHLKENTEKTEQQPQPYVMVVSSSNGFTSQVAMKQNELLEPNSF
# How it was run: as §1
# [6] = molecular target: T5, EHF (Homo sapiens, UniProt Q9NZC4 1-300); conditions: protein: recombinant; tags: N-terminal GST; dsDNA, one strand shown
# T5 sequence: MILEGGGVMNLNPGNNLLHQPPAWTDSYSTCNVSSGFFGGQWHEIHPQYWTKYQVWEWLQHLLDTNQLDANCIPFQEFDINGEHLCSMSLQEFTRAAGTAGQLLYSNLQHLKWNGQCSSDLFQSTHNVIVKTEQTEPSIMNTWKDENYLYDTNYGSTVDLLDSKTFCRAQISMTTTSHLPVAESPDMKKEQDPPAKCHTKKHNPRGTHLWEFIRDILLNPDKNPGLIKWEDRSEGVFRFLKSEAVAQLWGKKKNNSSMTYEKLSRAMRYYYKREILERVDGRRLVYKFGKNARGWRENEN
# How it was run: as §1
# [7] = molecular target: SPI1 (Homo sapiens, UniProt P17947 1-270); conditions: protein: recombinant; tags: N-terminal GST; dsDNA, one strand shown
# How it was run: as §1
# [8] = molecular target: SPIB (Homo sapiens, UniProt Q01892 1-262); conditions: protein: recombinant; tags: N-terminal GST; dsDNA, one strand shown
# SPIB, sequence (Q01892 whole entry): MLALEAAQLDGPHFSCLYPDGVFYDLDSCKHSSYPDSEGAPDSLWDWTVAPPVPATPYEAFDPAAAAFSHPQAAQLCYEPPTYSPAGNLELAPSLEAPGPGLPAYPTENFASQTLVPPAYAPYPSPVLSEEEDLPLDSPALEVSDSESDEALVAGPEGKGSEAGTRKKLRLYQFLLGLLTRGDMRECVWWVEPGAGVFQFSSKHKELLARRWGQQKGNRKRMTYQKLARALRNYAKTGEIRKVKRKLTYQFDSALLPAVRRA
# How it was run: as §1
# [9] = molecular target: T6, ELK3 (Homo sapiens, UniProt P41970 1-407); conditions: protein: recombinant; tags: N-terminal GST; dsDNA, one strand shown
# T6 sequence: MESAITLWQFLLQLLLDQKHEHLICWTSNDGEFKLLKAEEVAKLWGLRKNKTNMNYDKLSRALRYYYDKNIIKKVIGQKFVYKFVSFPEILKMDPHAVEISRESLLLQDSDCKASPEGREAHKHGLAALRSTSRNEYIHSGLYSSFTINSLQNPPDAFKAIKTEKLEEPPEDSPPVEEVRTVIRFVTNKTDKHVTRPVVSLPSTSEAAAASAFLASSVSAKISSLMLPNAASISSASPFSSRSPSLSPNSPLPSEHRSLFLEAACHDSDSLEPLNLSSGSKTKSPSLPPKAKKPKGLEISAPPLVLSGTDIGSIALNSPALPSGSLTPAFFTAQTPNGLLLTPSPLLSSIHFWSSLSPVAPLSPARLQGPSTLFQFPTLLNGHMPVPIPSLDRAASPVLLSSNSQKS
# How it was run: as §1
# [10] = molecular target: T7, FEV (Homo sapiens, UniProt Q99581 1-238); conditions: protein: recombinant; tags: N-terminal GST; dsDNA, one strand shown
# T7 sequence: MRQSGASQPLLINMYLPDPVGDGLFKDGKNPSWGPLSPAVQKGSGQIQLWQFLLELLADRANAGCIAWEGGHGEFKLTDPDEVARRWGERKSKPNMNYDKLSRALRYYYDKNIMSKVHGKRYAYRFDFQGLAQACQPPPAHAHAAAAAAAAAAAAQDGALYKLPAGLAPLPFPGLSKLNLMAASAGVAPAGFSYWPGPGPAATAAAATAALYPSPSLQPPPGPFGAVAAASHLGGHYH
# How it was run: as §1
# [11] = molecular target: ETV5 (Homo sapiens, UniProt P41161 1-510); conditions: protein: recombinant; tags: N-terminal GST; dsDNA, one strand shown
# ETV5, sequence (P41161 whole entry): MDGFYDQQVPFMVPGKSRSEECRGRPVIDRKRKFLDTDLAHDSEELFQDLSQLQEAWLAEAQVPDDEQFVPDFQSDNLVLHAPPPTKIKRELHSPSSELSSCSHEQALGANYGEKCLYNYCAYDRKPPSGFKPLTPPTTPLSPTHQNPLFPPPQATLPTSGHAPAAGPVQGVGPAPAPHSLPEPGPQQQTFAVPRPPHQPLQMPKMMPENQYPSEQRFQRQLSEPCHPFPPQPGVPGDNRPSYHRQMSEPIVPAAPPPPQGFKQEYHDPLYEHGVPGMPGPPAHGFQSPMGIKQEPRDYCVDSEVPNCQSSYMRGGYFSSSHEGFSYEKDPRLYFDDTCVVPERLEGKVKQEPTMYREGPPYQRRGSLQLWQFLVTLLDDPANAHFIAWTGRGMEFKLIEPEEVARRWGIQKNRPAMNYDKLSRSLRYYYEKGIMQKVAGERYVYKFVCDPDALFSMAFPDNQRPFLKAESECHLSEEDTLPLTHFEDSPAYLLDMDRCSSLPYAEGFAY
# How it was run: as §1
# [12] = molecular target: HSF1 (Homo sapiens, UniProt Q00613 1-529); conditions: protein: recombinant; tags: N-terminal GST; chain copies: 3; dsDNA, one strand shown
# HSF1, sequence (Q00613 whole entry): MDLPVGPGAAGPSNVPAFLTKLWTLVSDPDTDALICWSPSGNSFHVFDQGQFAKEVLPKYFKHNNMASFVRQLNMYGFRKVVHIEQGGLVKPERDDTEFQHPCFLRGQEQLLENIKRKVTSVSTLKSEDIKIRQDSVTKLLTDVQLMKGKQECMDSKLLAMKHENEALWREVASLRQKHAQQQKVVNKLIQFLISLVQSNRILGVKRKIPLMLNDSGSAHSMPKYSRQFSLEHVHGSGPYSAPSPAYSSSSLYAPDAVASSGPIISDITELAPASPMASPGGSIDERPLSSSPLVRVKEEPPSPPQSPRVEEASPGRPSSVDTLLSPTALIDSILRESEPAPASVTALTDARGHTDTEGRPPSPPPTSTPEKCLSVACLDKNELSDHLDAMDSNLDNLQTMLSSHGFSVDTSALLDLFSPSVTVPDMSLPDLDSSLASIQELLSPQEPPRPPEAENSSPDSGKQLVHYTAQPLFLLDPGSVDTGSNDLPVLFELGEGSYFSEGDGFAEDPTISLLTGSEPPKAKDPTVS
# How it was run: as §1
# [13] = molecular target: T8, SPIC (Homo sapiens, UniProt Q8N5J4 1-248); conditions: protein: recombinant; tags: N-terminal GST; dsDNA, one strand shown
# T8 sequence: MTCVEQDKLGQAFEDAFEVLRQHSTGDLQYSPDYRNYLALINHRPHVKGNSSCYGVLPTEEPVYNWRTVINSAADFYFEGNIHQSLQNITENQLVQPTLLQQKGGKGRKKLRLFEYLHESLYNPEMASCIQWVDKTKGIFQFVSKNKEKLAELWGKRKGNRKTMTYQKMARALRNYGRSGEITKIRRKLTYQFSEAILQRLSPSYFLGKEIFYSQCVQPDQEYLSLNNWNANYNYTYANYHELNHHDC
# How it was run: as §1
# [14] = molecular target: ELF4 (Homo sapiens, UniProt Q99607 1-663); conditions: protein: recombinant; tags: N-terminal GST; dsDNA, one strand shown
# ELF4, sequence (Q99607 whole entry): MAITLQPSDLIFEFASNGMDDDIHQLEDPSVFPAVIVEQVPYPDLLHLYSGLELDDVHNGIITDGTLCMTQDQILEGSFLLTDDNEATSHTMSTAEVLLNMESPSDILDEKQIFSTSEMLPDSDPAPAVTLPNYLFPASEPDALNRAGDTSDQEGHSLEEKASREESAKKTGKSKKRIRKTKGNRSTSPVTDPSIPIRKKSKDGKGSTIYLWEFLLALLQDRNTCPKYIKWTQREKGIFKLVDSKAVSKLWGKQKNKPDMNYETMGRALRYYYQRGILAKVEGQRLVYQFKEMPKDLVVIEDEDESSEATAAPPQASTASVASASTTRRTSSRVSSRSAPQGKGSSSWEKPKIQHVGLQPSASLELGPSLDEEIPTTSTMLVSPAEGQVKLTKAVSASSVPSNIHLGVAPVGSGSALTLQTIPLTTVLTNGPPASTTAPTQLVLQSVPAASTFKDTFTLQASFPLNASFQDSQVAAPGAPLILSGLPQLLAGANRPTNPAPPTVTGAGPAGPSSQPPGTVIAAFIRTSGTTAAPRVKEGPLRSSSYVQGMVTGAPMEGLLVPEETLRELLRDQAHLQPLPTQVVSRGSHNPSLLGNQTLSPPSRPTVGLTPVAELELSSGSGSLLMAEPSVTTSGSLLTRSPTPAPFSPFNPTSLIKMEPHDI
# How it was run: as §1
# [15] = molecular target: T9, ELK4 (Homo sapiens, UniProt P28324-2 1-405); conditions: protein: recombinant; tags: N-terminal GST; dsDNA, one strand shown
# T9 sequence: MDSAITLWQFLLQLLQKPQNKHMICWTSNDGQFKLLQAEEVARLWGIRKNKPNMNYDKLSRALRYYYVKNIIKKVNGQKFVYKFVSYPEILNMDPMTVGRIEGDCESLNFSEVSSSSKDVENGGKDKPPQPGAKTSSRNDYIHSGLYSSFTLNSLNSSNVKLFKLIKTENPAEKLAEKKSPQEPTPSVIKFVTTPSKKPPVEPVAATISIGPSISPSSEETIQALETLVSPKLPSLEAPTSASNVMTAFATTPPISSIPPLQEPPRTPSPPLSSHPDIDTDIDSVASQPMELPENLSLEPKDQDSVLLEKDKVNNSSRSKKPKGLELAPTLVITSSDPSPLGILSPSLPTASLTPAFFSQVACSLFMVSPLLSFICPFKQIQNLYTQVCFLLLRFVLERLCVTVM
# How it was run: as §1
# [16] = molecular target: T10, ETV2 (Homo sapiens, UniProt O00321 1-342); conditions: protein: recombinant; tags: N-terminal GST; dsDNA, one strand shown
# T10 sequence: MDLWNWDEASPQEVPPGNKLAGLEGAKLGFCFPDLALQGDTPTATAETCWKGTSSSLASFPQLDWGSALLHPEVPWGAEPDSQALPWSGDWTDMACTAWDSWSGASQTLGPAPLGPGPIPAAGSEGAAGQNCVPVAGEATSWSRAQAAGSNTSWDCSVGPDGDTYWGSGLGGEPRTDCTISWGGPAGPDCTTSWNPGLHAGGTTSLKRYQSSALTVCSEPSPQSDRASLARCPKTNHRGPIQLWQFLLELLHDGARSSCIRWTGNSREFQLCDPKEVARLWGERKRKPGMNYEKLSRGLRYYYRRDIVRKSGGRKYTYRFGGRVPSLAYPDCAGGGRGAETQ
# How it was run: as §1
# [17] = molecular target: T11, ELF3 (Homo sapiens, UniProt P78545 1-371); conditions: protein: recombinant; tags: N-terminal GST; dsDNA, one strand shown
# T11 sequence: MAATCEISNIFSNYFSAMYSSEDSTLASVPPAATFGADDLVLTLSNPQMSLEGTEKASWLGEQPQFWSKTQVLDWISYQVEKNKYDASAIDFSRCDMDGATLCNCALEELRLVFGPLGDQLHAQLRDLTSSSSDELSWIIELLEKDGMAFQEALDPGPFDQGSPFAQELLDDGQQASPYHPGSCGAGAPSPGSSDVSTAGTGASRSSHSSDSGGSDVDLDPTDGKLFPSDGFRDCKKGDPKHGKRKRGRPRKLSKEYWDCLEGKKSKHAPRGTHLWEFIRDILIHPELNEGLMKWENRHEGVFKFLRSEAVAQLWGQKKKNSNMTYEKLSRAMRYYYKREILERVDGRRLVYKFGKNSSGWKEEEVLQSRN
# How it was run: as §1
# [18] = molecular target: CRX (Homo sapiens, UniProt O43186 1-299); conditions: protein: recombinant; tags: N-terminal GST; dsDNA, one strand shown
# CRX, sequence (O43186 whole entry): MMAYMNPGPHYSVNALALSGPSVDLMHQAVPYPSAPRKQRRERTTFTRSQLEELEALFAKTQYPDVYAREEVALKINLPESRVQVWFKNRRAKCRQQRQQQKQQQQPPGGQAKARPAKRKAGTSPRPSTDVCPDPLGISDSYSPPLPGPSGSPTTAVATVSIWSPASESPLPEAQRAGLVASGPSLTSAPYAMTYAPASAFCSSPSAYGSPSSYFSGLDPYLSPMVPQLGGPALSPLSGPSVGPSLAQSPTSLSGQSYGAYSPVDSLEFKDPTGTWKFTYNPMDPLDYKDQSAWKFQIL
# How it was run: as §1
# [19] = molecular target: ETV1 (Homo sapiens, UniProt P50549 1-477); conditions: protein: recombinant; tags: N-terminal GST; dsDNA, one strand shown
# ETV1, sequence (P50549 whole entry): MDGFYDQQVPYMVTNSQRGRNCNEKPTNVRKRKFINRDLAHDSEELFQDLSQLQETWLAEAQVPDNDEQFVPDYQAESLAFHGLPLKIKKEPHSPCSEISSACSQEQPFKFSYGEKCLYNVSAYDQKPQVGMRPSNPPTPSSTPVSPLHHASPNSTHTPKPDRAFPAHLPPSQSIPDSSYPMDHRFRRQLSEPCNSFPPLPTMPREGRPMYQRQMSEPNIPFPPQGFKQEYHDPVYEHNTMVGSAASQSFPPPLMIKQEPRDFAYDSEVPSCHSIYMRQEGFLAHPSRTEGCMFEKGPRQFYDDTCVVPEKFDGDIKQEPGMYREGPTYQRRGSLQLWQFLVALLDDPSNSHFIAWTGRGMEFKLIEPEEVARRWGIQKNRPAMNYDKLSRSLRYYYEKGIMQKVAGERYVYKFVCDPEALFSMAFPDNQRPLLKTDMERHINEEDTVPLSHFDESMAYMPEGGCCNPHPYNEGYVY
# How it was run: as §1
sequence,measurement,setting,value
TTCCAA,binding signal,[1],"1.39 fold enrichment (6-mer frequency, TF over GST control)"
same,binding signal,[2],"1.19 fold enrichment (6-mer frequency, TF over GST control)"
same,binding signal,[3],"1.34 fold enrichment (6-mer frequency, TF over GST control)"
same,binding signal,[4],"1.26 fold enrichment (6-mer frequency, TF over GST control)"
same,binding signal,[5],"1.31 fold enrichment (6-mer frequency, TF over GST control)"
same,binding signal,[6],"1.26 fold enrichment (6-mer frequency, TF over GST control)"
same,binding signal,[7],"1.11 fold enrichment (6-mer frequency, TF over GST control)"
same,binding signal,[8],"1.29 fold enrichment (6-mer frequency, TF over GST control)"
same,binding signal,[9],"1.26 fold enrichment (6-mer frequency, TF over GST control)"
same,binding signal,[10],"1.26 fold enrichment (6-mer frequency, TF over GST control)"
same,binding signal,[11],"1.18 fold enrichment (6-mer frequency, TF over GST control)"
same,binding signal,[12],"1.47 fold enrichment (6-mer frequency, TF over GST control)"
same,binding signal,[13],"1.31 fold enrichment (6-mer frequency, TF over GST control)"
same,binding signal,[14],"1.27 fold enrichment (6-mer frequency, TF over GST control)"
same,binding signal,[15],"1.31 fold enrichment (6-mer frequency, TF over GST control)"
same,binding signal,[16],"1.29 fold enrichment (6-mer frequency, TF over GST control)"
same,binding signal,[17],"1.16 fold enrichment (6-mer frequency, TF over GST control)"
same,binding signal,[18],"1.39 fold enrichment (6-mer frequency, TF over GST control)"
same,binding signal,[19],"1.21 fold enrichment (6-mer frequency, TF over GST control)"
